# Laboratory results reported in the supplement of paper PMC9135407.
# Where “and” joins values, the source holds several entries; their conditions need not be identical. Equal entries are not always repeated. Structures can show the parent of a compound that is named as a salt. In all, about 5,800 compounds went through this assay and about 620 (11%) showed activity. The sample as a whole holds a higher share of actives than the screen did. Unmarked numbers belong to inactive results.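 The calls were made as follows: active = score above a cut-off or among the top three wells of a plate; in these data no inactive exceeds 0.85.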
# System: primary human hepatic stellate cells (donor 1)
# Experiment: scaled lipid accumulation score (0 = DMSO-like, 1 = nortriptyline-like); higher = stronger HSC inactivation (lipid re-accumulation), active = hit call of the paper
# Conditions: 48 h
# [1] = library stock concentration: 10 mM
# [2] = library stock concentration: 3.33 mM
# [3] = library stock concentration: 1 mM
structure (smiles),measurement,setting,value
O=C[C@@H]1CCCN1C(=O)[C@@H]1CCCN1C(=O)OCc1ccccc1 [Z-prolyl-prolinal],scaled lipid accumulation score,library stock concentration: 15.1 mM,0.107
CO/N=C(\C(=O)N[C@@H]1C(=O)N2C(C(=O)O)=C(CSC(=O)c3ccco3)CS[C@H]12)c1csc(N)n1,scaled lipid accumulation score,[1],≤ 0
CO/N=C(\C(=O)N[C@@H]1C(=O)N2C(C(=O)O)=C(CSC(=O)c3ccco3)CS[C@H]12)c1csc(N)n1 [Ceftiofur HCl],scaled lipid accumulation score,[2],0.015
same,scaled lipid accumulation score,[1],≤ 0
CC[C@H]1OC(=O)[C@H](C)[C@@H](O[C@H]2C[C@@](C)(OC)[C@@H](O)[C@H](C)O2)[C@H](C)[C@@H](O[C@@H]2O[C@H](C)C[C@H](NC)[C@H]2O)[C@](C)(O)C[C@@H](C)CN(C)[C@H](C)[C@@H](O)[C@]1(C)O,scaled lipid accumulation score,[1],0.363
Cc1ccc2c(c1)C(=O)C1(O)CCN(c3ccccc3)C1=N2 (centres undefined) [Blebbistatin],scaled lipid accumulation score,library stock concentration: 17.1 mM,0.072
Cc1ccc2c(c1)C(=O)C1(O)CCN(c3ccccc3)C1=N2 (centres undefined),scaled lipid accumulation score,[3],≤ 0
same,scaled lipid accumulation score,[1],≤ -0.006
"CCCCC[C@H](O)/C=C/[C@@H]1[C@@H](C/C=C\CCCCCC(=O)O)[C@@H](O)C[C@H]1O [1a,1b-dihomo Prostaglandin F2.alpha.]",scaled lipid accumulation score,[3],≤ 0
"CCCCC(C)(C)[C@H](O)/C=C/[C@H]1C=CC(=O)[C@@H]1CCCCCCC(=O)O [16,16-dimethyl Prostaglandin A1]",scaled lipid accumulation score,[3],≤ 0
CCCCCCCC/C=C/CCCCCCCC(=O)O [Elaidic Acid],scaled lipid accumulation score,[3],≤ 0
C(=C/CCNC)(/c1c(cccc1)CC2)\c3c2cccc3 [Nortriptyline],scaled lipid accumulation score,library stock concentration: 7.6 mM,0.971 (active)
c1ccc(\C(\c2c3cccc2)=C\CCNC)c(C=C3)c1 [Norcyclobenzaprine],scaled lipid accumulation score,,1.13 (active)
CNCCC=C1c2ccccc2CCc2ccccc21 [Nortriptyline],scaled lipid accumulation score,[1],0.72
Cl.C(=C\CCNC)(/c1c(cccc1)CC2)\c3c2cccc3 [Nortriptyline hydrochloride],scaled lipid accumulation score,,1.13 (active)
CNCCC=C1c2ccccc2CCc2ccccc21.Cl,scaled lipid accumulation score,[1],1.02 (active)
OCc1ccccc1,scaled lipid accumulation score,[1],≤ 0
CC(=O)N[C@@H](Cc1c[nH]c2ccccc12)C(N)=O [Acetyltryptophanamide],scaled lipid accumulation score,[1],≤ 0
COc1ccc2c(Oc3ccc(NC(=O)c4c(C)n(CC(C)(C)O)n(-c5ccccc5)c4=O)nc3)ccnc2c1,scaled lipid accumulation score,[2],≤ 0
same,scaled lipid accumulation score,[1],≤ 0
C[C@H](Cc1ccc(O)c(O)c1)[C@@H](C)Cc1ccc(O)c(O)c1,scaled lipid accumulation score,[1],≤ -0.055
COCCCN1CCC(NC(=O)c2cc(Cl)c(N)c3c2OCC3)CC1 [Prucalopride Succinat],scaled lipid accumulation score,[2],0.028
same,scaled lipid accumulation score,[1],0.03
COCCCN1CCC(NC(=O)c2cc(Cl)c(N)c3c2OCC3)CC1 [Prucalopride],scaled lipid accumulation score,[2],≤ 0
same,scaled lipid accumulation score,[1],≤ 0
CC1(C)O[C@H]2CC(=O)OC[C@]23[C@H]2CC[C@@]4(C)[C@H](c5ccoc5)OC(=O)[C@H]5O[C@]54[C@]2(C)C(=O)C[C@@H]13 [Limonin],scaled lipid accumulation score,[2],≤ 0
same,scaled lipid accumulation score,[1],0.008
O=C(O)CCC/C=C/C[C@@H]1[C@@H](CC[C@@H](O)CCc2ccccc2)[C@H](O)C[C@@H]1O [5-trans Latanoprost (free acid)],scaled lipid accumulation score,[3],≤ 0
O=C1O[C@H]([C@@H](O)CO)C([O-])=C1O.[Na+] [Sodium ascorbate],scaled lipid accumulation score,[2],≤ 0
same,scaled lipid accumulation score,[1],≤ -0.001
CCCCC[C@H](O)/C=C/[C@H]1C(=O)C[C@H](O)[C@@H]1C/C=C\CCCC(=O)OCC(O)CO (some centres undefined) [Prostaglandin D2-1-glyceryl ester],scaled lipid accumulation score,[3],≤ 0
CN1C(=O)C(Cc2c[nH]c3ccccc23)NC1=S (centres undefined) [Necrostatin-1],scaled lipid accumulation score,library stock concentration: 80 uM,0.008
same,scaled lipid accumulation score,library stock concentration: 400 uM,≤ 0
same,scaled lipid accumulation score,library stock concentration: 2 mM,≤ 0
same,scaled lipid accumulation score,[2],≤ -0.009 and ≤ 0
same,scaled lipid accumulation score,[1],≤ 0 and 0.03
CCCc1c(OCCCCc2nnn[nH]2)ccc(C(C)=O)c1O,scaled lipid accumulation score,[3],≤ 0 and ≤ -0.021
same,scaled lipid accumulation score,[1],0.011
COc1cc2c(cc1OC)-c1c/c(=N\c3c(C)cc(C)cc3C)n(C)c(=O)n1CC2 [Trequinsin],scaled lipid accumulation score,library stock concentration: 4.9 mM,0.164
same,scaled lipid accumulation score,library stock concentration: 12.3 mM,0.244
COc1cc2c(cc1OC)-c1c/c(=N\c3c(C)cc(C)cc3C)n(C)c(=O)n1CC2 [Trequinsin hydrochloride],scaled lipid accumulation score,[1],0.494 and 0.174
C#CC(N)CCC(=O)O (centres undefined) [gamma-Acetylinic GABA],scaled lipid accumulation score,[1],0.037
"C1CCC2(CC1)CCNCC2 [4,4-Pentamethylenepiperidine hydrochloride]",scaled lipid accumulation score,[1],0.028
CCCCCCCCCCCCCCCCCCCCCC(=O)NCCS(=O)(=O)O [N-Docosanoyl Taurine],scaled lipid accumulation score,[3],≤ 0
